For 33 compounds, outcome and AC50 results are on record in PubChem BioAssay (EPA / NIEHS).

Results filed as inconclusive are left out. Active and inactive are the calls of the source. How the source made its calls: active means hit-call score of the fitted dose curve at least 0.9, where 1 is the maximum; inconclusive means response in the unintended direction; inactive means score below 0.9.

This experiment is described as follows: ACEA_ER_80hr: ACEA Biosciences xCELLigence Real-Time Cell Analysis on Estrogen Receptor Agonism for Proliferation (AID 2282667). To be noted: T47D proliferation, impedance (xCELLigence), 80 h. An outline of the steps:
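Impedance readout (RT-CES) of T47D proliferation at 80 h post-dose; gain of signal vs DMSO baseline. Compounds: 8 conc, 1:4 serial, top 100 uM final, ≤0.5% DMSO; biological duplicate.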
On to `O=C(Cl)c1ccc(Cl)cc1`, for which the result was inactive.
For `OCc1ccco1`, the compound was classed as inactive.
Same read-out and setting: with `ClC(Cl)=C(Cl)C(Cl)=C(Cl)Cl` the entry was “inactive”.
Regarding `P.[In]`, the AC50 is 101 nM (active).
With `CCC1(c2ccc(N)cc2)CCC(=O)NC1=O` (stereo not drawn), the compound was classed as inactive.
`CC1(C)Cc2cccc(O)c2O1`: the result was inactive.
Same read-out and setting: the same measure for `CC(C)CCCCCCOC(=O)c1ccccc1C(=O)OCCCCCCC(C)C`: “inactive”; for `N#CN=C(N)N`: “inactive”.
On the same count and under the same terms, the same measure for `[O-][Cl+2]([O-])O`: “inactive”; for `c1cc[c]([Hg][c]2ccccc2)cc1`: “inactive”.
Still for that read-out and setting: the same measure for `CCOC(=O)CP(=O)(OCC)OCC`: “inactive”; for `NC(=S)Nc1ccccc1`: “inactive”; for `O=C1C(Cl)=C(Cl)C(=O)c2ccccc21`: “inactive”.
On to `COc1ccc(C=O)cc1`, for which the outcome was inactive.
For `CCSC(C)CC1CC(=O)C(C(CC)=NOC/C=C/Cl)=C(O)C1` (stereo not drawn), the result was inactive.
Consider `CCOP(OCC)OCC`, for which the compound was classed as inactive.
Take `COc1ccccc1OC`: the compound was classed as inactive.
On the same count and under the same terms, the same measure for `Cl/C=C/Cl`: “inactive”.
The same measure, in the same setting: the same measure for `O=S(=O)(c1ccc(Cl)cc1)c1ccc(Cl)cc1`: “inactive”.
For the compound `C[C@H]1CCCC(=O)CCC/C=C/c2cc(O)cc(O)c2C(=O)O1`, the AC50 is 3.78 nM (active).
With `CCOP(=S)(OCC)Oc1nc(Cl)c(Cl)cc1Cl`, the result was inactive.
Turning to `CC(C)C1CCC(Cc2ccc(Cl)cc2)C1(O)Cn1cncn1` (stereo not drawn), the result was inactive.
Still for that read-out and setting: the same measure for `CCOP(=S)(OCC)SCSP(=S)(OCC)OCC`: “inactive”; for `O=P(O)(O)CN(CP(=O)(O)O)CP(=O)(O)O`: “inactive”.
Still for that read-out and setting: with `NN=C(N)N` the entry was “inactive”; with `NNC(=S)NN`, “inactive”.
Consider `Cl/C=C\C[N+]12CN3CN(CN(C3)C1)C2`, for which the outcome was inactive.
With `CCCCCCCCCCCCCCCC[n+]1ccccc1`, the AC50 was 81 nM (active).
Same read-out and setting: the same measure for `CCCCCCCCSC(=O)Oc1cc(Cl)nnc1-c1ccccc1`: 50000 nM (active).
Take `O=C(NCO)NCO`: the call was inactive.
The same measure, in the same setting: with `COc1cc2c(cc1OC)[C@@]13CCN4CC5=CCO[C@H]6CC(=O)N2[C@H]1[C@H]6[C@H]5C[C@H]43` the entry was “inactive”; with `NC(=O)CF`, “inactive”; with `COc1cc(OC)nc(NC(=O)NS(=O)(=O)c2ncccc2C(=O)N(C)C)n1`, “inactive”.

For orientation: AC50 means the concentration giving half of the maximal activity seen.
